The record followed here is publication PMC12136788.

First the molecules themselves.
T1: UNK ZnF1-3 (human, UniProt Q9C0B0 31-174)
T1 sequence: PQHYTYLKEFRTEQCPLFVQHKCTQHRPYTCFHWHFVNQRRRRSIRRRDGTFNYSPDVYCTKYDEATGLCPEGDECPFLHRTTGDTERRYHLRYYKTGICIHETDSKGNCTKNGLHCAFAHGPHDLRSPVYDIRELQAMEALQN

B1: chr2:47387770:47387771:-_ENSG00000143933_ENST00000272298|hu_mus|hu_hu_hu_mus_True|18_38 (ssRNA)
RNA: GGGAGUUCUACAGUCCGACGAUCAAGGUUUAAGGACAAUGACAGUAAGAUAAGGGAAGAAAACAUGGAGGAAUGAAGUCCUAAUUACUAUACAUGCAUAUUUUUUUACAGUAGGGGAGAAACCUUUUUUACAGAUAAGUUACACAACAGAGGAUUGAGCAUCA
B2: chr17:26793470:26793471:+_ENSMUSG00000001576_ENSMUST00000167662|mus_hu|FALSE|FALSE (ssRNA)
RNA: GGGAGUUCUACAGUCCGACGAUCCGGAGCUUAGAGCCAAAAAUUACAAAUGGCAGAGACUUGAGCUAUCCAUAAGAUAAUUUUAAAAAUCCUUCCACUGGACACUCCCCUUCAUUACAAAAGUAUGCAAACAAUCUUGCUAUACAACAGAGGAUUGAGCAUCA
B3: chr14:35182089:35182090:-_ENSG00000165410_ENST00000422678|hu_mus|motif|central (ssRNA)
RNA: GGGAGUUCUACAGUCCGACGAUCCUUAAGAUCAAAUGGCACUUGGCUAUUAUUUUAUAGUGGCUUUCCUUCAAGGGAAACGGCAACACUGCCCCCCAGUUUCUCUCCCAGCGUCGAGCGGUCCUUAAUAUCGUCCAAGCCAUUCAACAGAGGAUUGAGCAUCA
B4: chr3:58389949:58389950:+_ENSMUSG00000075700_ENSMUST00000107924|mus_hu|FALSE|FALSE (ssRNA)
RNA: GGGAGUUCUACAGUCCGACGAUCCAAGAAGAAAACCAUCAUACAUGCAUAAACCUUAUUUUCUUGGCCCCACUGCCAGAUGCUAGGAGCUUGCAUGCCAAAGAAAGCAAAAGGAUCCUUGCCAACAAUUAUUAAGCCUAUUAACAACAGAGGAUUGAGCAUCA
B5: chr10:117127018:117127019:-_ENSMUSG00000020184_ENSMUST00000020408|mus_mus|FALSE|FALSE (ssRNA)
RNA: GGGAGUUCUACAGUCCGACGAUCAGAUGGAAAGGACUUCUCACAUACACUUCCAAAGUCCUUCCAAGCGGAGAUUAUUUAAAAUAUAAGGAAAAUAUAAACAGCCAAUGCAAAUUACUUAAAACACAAAUAUAAAAUAAACAACAACAGAGGAUUGAGCAUCA
B6: chr13:90244479:90244480:+_ENSMUSG00000012422_ENSMUST00000161568|mus_hu|FALSE|FALSE (ssRNA)
RNA: GGGAGUUCUACAGUCCGACGAUCCAAAAUGGUGUGCCCAGAGGAAAAGCAAGCACUAUUAAAUAUUAAUGCAAUCCUUAUCAACACAAAUUGAGCCAUUUUAAUAAAAAAGCUAGUCCAAAAAAGGUUCUCAUUCUAUAAAGACAACAGAGGAUUGAGCAUCA
B7: chr2:91446484:91446485:+_ENSMUSG00000040549_ENSMUST00000099716|mus_hu|motif|central (ssRNA)
RNA: GGGAGUUCUACAGUCCGACGAUCCAAUUUCUCAUCUGCCAUGUGUGUGUUGUAGAUGAGUCUUAGCUGCAUAAAAGUGGCGGUCAGAAACUGAUCAAUAUGGCCGGACAUGGCUUCAGCUUUGUCUUCCUGUCUCAGGACCUCCAACAGAGGAUUGAGCAUCA
B8: 89236039_89237110_928_3pUTR_ENSG00000065243_ENST00000370521|human|control|control (ssRNA)
RNA: GGGAGUUCUACAGUCCGACGAUCGGUUUUGCAUUAUCAAAAGCCAAUUCAUUAGUCUGGACUGCCUGAAGAAUCUGCAUUCGUAUGACUUCUAUUUUUGUCUUGCUGUCCUGGAGCAGUUGCUGAGCUGUACCAUGGAGUUUCCAACAGAGGAUUGAGCAUCA
B9: chr17:56552419:56552420:-_ENSMUSG00000013236_ENSMUST00000086828|mus_mus|mus_mus_mus_hu_False|98_98 (ssRNA)
RNA: GGGAGUUCUACAGUCCGACGAUCAAAAAAUACACUAUAAAAAAAAAAUGAAAUGUCACGGGAUACAGUUACACUGAGAGUUUUAAAAGAAAGCUGGAUUCUGGUCCCAGCCCAGUGUCCCCAGGCUGCAGAGCGGGGAGGAGCCAACAGAGGAUUGAGCAUCA
B10: chr17:56552419:56552420:-_ENSMUSG00000013236_ENSMUST00000086828|mus_mus|mus_mus_mus_hu_False|8_48 (ssRNA)
RNA: GGGAGUUCUACAGUCCGACGAUCAAAAAAUACACUAUUUAAAAAAAAUGAAAUGUCACGGGAUACAGUUACACUGAGAGUUUUAAAAAAAAAUAAGAUUCUGGUCCCAGCCCAGUGUCCCCAGGCUGAGUGCGGAAGAGGAGCCAACAGAGGAUUGAGCAUCA
B11: chr17:56552419:56552420:-_ENSMUSG00000013236_ENSMUST00000086828|mus_mus|mus_mus_mus_hu_False|8_98 (ssRNA)
RNA: B10 RNA with U38A, U39A, A88G, A92G, U93C, A94U, A95G
B12: chr17:56552419:56552420:-_ENSMUSG00000013236_ENSMUST00000086828|mus_hu|FALSE|FALSE (ssRNA)
RNA: B9 RNA with A38U, A39U
B13: chr17:56552419:56552420:-_ENSMUSG00000013236_ENSMUST00000086828|mus_mus|mus_mus_mus_hu_False|1_98 (ssRNA)
RNA: B9 RNA with A138C, G139A, C143G
B14: chr5:145543945:145543946:-_ENSG00000133706_ENST00000545646|hu_hu|hu_hu_hu_mus_True|1_8 (ssRNA)
RNA: GGGAGUUCUACAGUCCGACGAUCCUGAACGGCCAGUGGUGGGAAAUAAUCAAGCCAGUGCUCUGCUUCAGAAAACUUCACUAUGUCGUCAUCAGAGAGCCCAAGGGAUUUCAUAAUGUCCCACUGGUAUUUAGAAGAUCCAGCCAACAGAGGAUUGAGCAUCA

Numbering of substitutions follows the chain as printed. Whole data set: some 24,000 sequences, median “enrichment r” near 0.99, cut for the highest 2% near 3.7. What follows is part of a selection rich in the highest values, with near analogues and random picks from the rest.

The target of this experiment is T1, UNK ZnF1-3. As to the kind of experiment: nsRBNS (natural sequence RNA bind-n-seq); RBNS binding buffer (assumed for nsRBNS): 25 mM Tris pH 7.5, 150 mM KCl, 3 mM MgCl2, 0.01% Triton X-100, 500 ug/ml BSA, 20 U/ml SUPERase-In, 4 C; UNK is unkempt and MSI1 is Musashi-1; names of the RNAs are library labels; protein concentration not given here; high values mean tight binding.
The molecule B1 came in with a binding signal of 1.7 enrichment R.
As for B2, the figure is 3.67 enrichment R.
As for B3, the figure is 1.04 enrichment R.
As for B4, the figure is 1.51 enrichment R; as for B5, 5.74 enrichment R; as for B6, 4.62 enrichment R.
In the case of B7, the binding signal came to 0.637 enrichment R.
In the case of B8, the binding signal was 0.571 enrichment R.
The figure for B9 is 4.54 enrichment R; for B10 it is 6.71 enrichment R; for B11 it is 5.52 enrichment R.
As for B12, the figure is 3.32 enrichment R; as for B13, 5.8 enrichment R; as for B14, 1.44 enrichment R.
